Experimental data reported in PubChem BioAssay (Tox21).
Values without a mark were called inactive. Results filed as inconclusive are left out. A call without a number means that no potency is given here. Active and inactive are the calls of the source. Unless noted, the call rests on the fitted dose curve.

Tests used:
[1] = Nuclear factor erythroid 2-related factor 2/antioxidant responsive element (Nrf2/ARE) small molecule agonists: luciferase reporter gene qHTS assay in human keratinocytes (AID 1919969); further: nearly all actives have a fitted effect of over 35% in size; further: potency means the concentration at half of the fitted maximal effect
[2] = target: Gonadotropin-releasing hormone receptor (Homo sapiens) (UniProt P30968); experiment: Human gonadotropin-releasing hormone receptor (GnRHR) small molecule agonists, calcium flux assay in GnRHR-HEK293 cells (AID 1920063); further: nearly all actives have a fitted effect of over 35% in size
Outline: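 Fluorescence kinetics (480 nm excitation, 540 nm emission; 3 min, 1 s steps) report calcium mobilisation in human GnRHR-HEK293 cells in agonist mode. Dye incubation: 1 h, 37 C.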

[3] = target: KiSS-1 receptor (Homo sapiens) (UniProt Q969F8); experiment: Human kisspeptin (KISS1R) small molecule agonists, calcium flux assay in KISS1R-HEK293 cells (AID 1920064; active means well fitted activation curve with a large enough effect in the repeat runs)
Outline: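 Measures KISS1R agonism through calcium-sensitive dye fluorescence in stably transfected HEK293 cells, read for 3 min after pin-tool compound delivery; 15-point titrations in triplicate.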

[4] = G protein-coupled receptor (GPCR) small molecule agonists, calcium flux assay: HEK293 wild type cell line counter screen (AID 1920065)
Outline: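 Readout: fluorescence at 480 nm excitation/540 nm emission, sampled at 1 s intervals for 3 min. Cells had been cultured 18 h, then dye-loaded 1 h at 37 C before compound or ATP addition.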

[5] = p53 small molecule agonists, cell-based qHTS assay with human liver microsomes: qHTS cell viability counter screen (AID 1963579); further: nearly all actives have a fitted effect of over 45% in size; further: potency means the concentration at half of the fitted maximal effect
Outline: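 p53RE-bla cells, 4,000/well, dosed 5 hours after plating, with human liver microsomes (0.5 mg/mL final) plus NADPH (0.5 mg/mL final), 16 hours at 37 C. Viability read as CellTiter-Glo luminescence after 30 min at room temperature.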

[6] = target: 5-hydroxytryptamine receptor 2A (Homo sapiens) (UniProt P28223); experiment: 5-hydroxytryptamine receptor 2A (HTR2A) small molecule antagonists, cell-based qHTS assay (AID 1963586); further: nearly all actives have a fitted effect of over 45% in size
Outline: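 Antagonist-mode intracellular calcium assay: DOI (4 nM) added after 5 min compound pre-incubation at room temperature to dye-loaded HTR2A-CHO cells. Fluorescence followed for 3 min, sampled every second.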

[7] = target: 5-hydroxytryptamine receptor 2A (Homo sapiens) (UniProt P28223); experiment: 5-hydroxytryptamine receptor 2A (HTR2A) small molecule agonists, cell-based qHTS assay (AID 1963587); further: nearly all actives have a fitted effect of over 30% in size
Outline: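 Kinetic calcium-flux fluorescence (2 min, 1 sec intervals) after compound addition in agonist mode. HTR2A-CHO cells were cultured 18 h, then dye-loaded 1 h at 37 C.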

[8] = target: Muscarinic acetylcholine receptor M1 (Homo sapiens) (UniProt P11229); experiment: Cholinergic receptor muscarinic 1 (CHRM1) small molecule antagonists, cell-based qHTS assay (AID 1963588); further: nearly all actives have a fitted effect of over 40% in size
Outline: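 CHRM1-CHO calcium-flux assay, antagonist mode. Cells were seeded 18 h, dye-loaded 1 h at 37 C and given compound for 5 min at RT, then acetylcholine was added at 50nM. FDSS fluorescence was read 3 min; 15 concentrations, three runs.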

[9] = target: Muscarinic acetylcholine receptor M1 (Homo sapiens) (UniProt P11229); experiment: Cholinergic receptor muscarinic 1 (CHRM1) small molecule agonists, cell-based qHTS assay (AID 1963589); further: nearly all actives have a fitted effect of over 35% in size
Outline: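 Each compound was tested at 15 concentrations across three independent runs on dye-loaded CHO cells stably expressing human CHRM1, reading intracellular calcium fluorescence kinetically at 1 sec intervals.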

[10] = target: Beta-2 adrenergic receptor (Homo sapiens) (UniProt P07550); experiment: Adrenergic beta2 receptor (ADRB2) small molecule antagonists, cell-based qHTS assay (AID 1963592); further: nearly all actives have a fitted effect of over 50% in size; further: potency means the concentration at half of the fitted maximal effect; on activity change, negative = inhibition: series mostly up to about 92 µM
Outline: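 Cells (CHO, stable ADRB2 overexpression) incubated 18-20hr at 37C; compounds added from DMSO; agonist mix (1nM isoproterenol, 100uM IBMX, 25uM Ro-20-1724) added; 0.5hr RT; d2-cAMP and anti-cAMP-cryptate added; 1hr RT; 665/615 nm read.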

[11] = target: D(2) dopamine receptor (Homo sapiens) (UniProt P14416); experiment: Dopamine D2 receptor (DRD2) small molecule agonists, cell-based qHTS assay (AID 1963594); further: nearly all actives have a fitted effect of over 35% in size
Outline: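 cAMP accumulation in DRD2-HEK293 cells measured by HTRF after 1 h detection; compounds added 10 min before NKH477 (200nM […]) forskolin-analogue stimulation, 30 min at room temperature, with Ro20-1724 present at 0.1 mM final.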

[12] = target: D(2) dopamine receptor (Homo sapiens) (UniProt P14416); experiment: Dopamine D2 receptor (DRD2) small molecule antagonists, cell-based qHTS assay (AID 1963595; active means well fitted inhibition curve with a large enough effect in the signal ratio in the repeat runs, with a control signal flat; the % refers to the signal ratio; further: potency means the concentration at half of the fitted maximal effect)
Outline: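 HTRF cAMP read-out at 665 and 620 nm emission (340 nm excitation). Antagonist mode: compounds were tested against 12 nM quinpirole in DRD2-HEK293 cells, with 200 nM NKH477 raising cAMP and 0.1 mM Ro20-1724 blocking its breakdown.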

[13] = p53 small molecule agonists, cell-based qHTS assay with human liver microsomes (AID 1963577)
Outline: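 p53RE-bla cells, 4,000/well, compound added after 5 h, with human liver microsomes 0.5 mg/mL and NADPH 0.5 mg/mL final; 16 h at 37 C, then LiveBLAzer 2 h RT, fluorescence.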

[14] = p53 small molecule agonists, cell-based qHTS assay with rat liver microsomes (AID 1963578)
Outline: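 p53RE-bla cells, 4,000/well, pre-incubated 5 h, then given compounds plus rat liver microsomes (0.5 mg/mL final) and NADPH (0.5 mg/mL final). Incubation 16 h at 37 C; beta-lactamase reporter read by LiveBLAzer fluorescence after 2 h at room temperature.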

[15] = p53 small molecule agonists, cell-based qHTS assay with rat liver microsomes: qHTS cell viability counter screen (AID 1963580); further: nearly all actives have a fitted effect of over 45% in size
Outline: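 HCT-116 p53RE-bla, 4,000 cells/well, 5 h pre-incubation; cpd + rat liver microsomes 0.5 mg/mL + NADPH 0.5 mg/mL (final); 16 h, 37 C; CellTiter-Glo, 30 min RT; luminescence.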

[16] = p53 small molecule agonists, cell-based qHTS assay: qHTS cell viability counter screen (AID 1963581); further: nearly all actives have a fitted effect of over 45% in size
Outline: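 In the same plates used for the p53 bla reporter, HCT-116 cells given compounds for 16 h at 37 C received CellTiter-Glo; luminescence was recorded 30 min later at room temperature.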

[17] = p53 small molecule agonists, cell-based qHTS assay (AID 1963582; active means well fitted activation curve with a large enough effect in the signal ratio in the repeat runs, not every such curve was filed as active; the % refers to the signal ratio)
Outline: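 Compounds are pin-transferred in DMSO onto p53RE-bla cells and incubated 16 h at 37 C. The B/G FRET beta-lactamase substrate is then applied for 2 h at RT and fluorescence recorded.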

[18] = cAMP Responsive Elements (CRE) small molecule agonists, cell-based qHTS assay (AID 1963590)
Outline: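 Cell line: CRE-bla HEK 293T; medium DMEM/10% dialyzed FBS/0.1 mM NEAA/1 mM pyruvate/25 mM HEPES; 3 h compound exposure; beta-lactamase FRET readout after 2 h substrate loading at RT.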

[19] = cAMP Responsive Elements (CRE) small molecule antagonists, cell-based qHTS assay (AID 1963591; active means well fitted inhibition curve with a large enough effect in the signal ratio in the repeat runs, not every such curve was filed as active; the % refers to the signal ratio)
Outline: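 Inhibition of NKH477-driven (0.25 uM final) CRE-beta-lactamase signal in HEK293T cells, 3 h compound exposure at 37 °C, detected by FRET substrate fluorescence.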

[20] = target: Beta-2 adrenergic receptor (Homo sapiens) (UniProt P07550); experiment: Adrenergic beta2 receptor (ADRB2) small molecule agonists, cell-based qHTS assay (AID 1963593);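 further: CHO cells stably overexpressing human ADRB2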
Outline: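 CHO cells stably over-expressing ADRB2 were plated overnight at 37C, then dosed with compounds plus a stimulation mix containing 100uM IBMX and 25uM Ro-20-1724 for 0.5hr at room temperature. cAMP was measured by HTRF competition, 1hr.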

Chain of D(2) dopamine receptor (Homo sapiens) (P14416 whole entry, looked up): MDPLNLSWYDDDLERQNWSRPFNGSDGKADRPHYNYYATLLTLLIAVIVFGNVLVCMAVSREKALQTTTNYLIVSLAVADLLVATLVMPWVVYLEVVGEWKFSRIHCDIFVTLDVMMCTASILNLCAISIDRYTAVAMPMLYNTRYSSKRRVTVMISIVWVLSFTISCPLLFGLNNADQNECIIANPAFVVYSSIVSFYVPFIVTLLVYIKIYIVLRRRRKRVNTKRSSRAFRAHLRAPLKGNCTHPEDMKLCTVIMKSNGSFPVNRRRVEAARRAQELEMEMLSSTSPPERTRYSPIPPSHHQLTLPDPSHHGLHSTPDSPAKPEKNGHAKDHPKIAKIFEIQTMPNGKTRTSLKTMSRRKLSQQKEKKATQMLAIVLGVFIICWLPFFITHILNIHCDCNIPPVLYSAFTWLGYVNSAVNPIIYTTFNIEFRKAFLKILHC
Chain of Beta-2 adrenergic receptor (Homo sapiens) (P07550 whole entry, looked up): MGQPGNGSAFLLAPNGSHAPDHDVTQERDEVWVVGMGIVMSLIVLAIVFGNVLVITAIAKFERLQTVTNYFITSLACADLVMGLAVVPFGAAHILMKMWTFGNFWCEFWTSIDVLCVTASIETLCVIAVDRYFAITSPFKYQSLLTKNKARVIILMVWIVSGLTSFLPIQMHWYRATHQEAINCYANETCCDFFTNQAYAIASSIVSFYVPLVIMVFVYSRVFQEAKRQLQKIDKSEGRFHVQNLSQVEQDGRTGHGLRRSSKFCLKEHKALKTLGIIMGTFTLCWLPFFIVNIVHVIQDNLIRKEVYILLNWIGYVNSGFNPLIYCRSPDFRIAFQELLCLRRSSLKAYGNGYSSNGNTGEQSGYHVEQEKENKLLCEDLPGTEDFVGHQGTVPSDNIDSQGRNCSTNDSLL
Chain of KiSS-1 receptor (Homo sapiens) (Q969F8 whole entry, looked up): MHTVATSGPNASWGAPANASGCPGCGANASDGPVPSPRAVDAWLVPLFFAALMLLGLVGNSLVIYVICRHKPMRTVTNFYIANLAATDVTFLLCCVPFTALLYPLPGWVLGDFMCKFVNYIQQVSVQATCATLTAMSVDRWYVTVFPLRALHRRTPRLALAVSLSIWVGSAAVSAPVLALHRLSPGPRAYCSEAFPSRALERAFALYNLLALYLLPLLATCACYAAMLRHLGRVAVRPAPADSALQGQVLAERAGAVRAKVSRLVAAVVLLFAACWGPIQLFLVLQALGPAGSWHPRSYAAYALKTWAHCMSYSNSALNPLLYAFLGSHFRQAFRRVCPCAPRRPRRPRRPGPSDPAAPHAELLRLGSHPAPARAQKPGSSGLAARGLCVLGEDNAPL
Chain of Gonadotropin-releasing hormone receptor (Homo sapiens) (P30968 whole entry, looked up): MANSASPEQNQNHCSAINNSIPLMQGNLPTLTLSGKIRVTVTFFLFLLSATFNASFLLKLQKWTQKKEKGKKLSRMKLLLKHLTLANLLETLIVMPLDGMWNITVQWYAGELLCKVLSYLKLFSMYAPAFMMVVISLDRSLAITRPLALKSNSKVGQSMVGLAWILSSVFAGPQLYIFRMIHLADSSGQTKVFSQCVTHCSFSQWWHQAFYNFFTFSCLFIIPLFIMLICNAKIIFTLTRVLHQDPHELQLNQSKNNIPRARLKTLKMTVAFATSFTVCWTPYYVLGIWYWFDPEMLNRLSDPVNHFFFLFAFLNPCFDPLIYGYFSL
Chain of Muscarinic acetylcholine receptor M1 (Homo sapiens) (P11229 whole entry, looked up): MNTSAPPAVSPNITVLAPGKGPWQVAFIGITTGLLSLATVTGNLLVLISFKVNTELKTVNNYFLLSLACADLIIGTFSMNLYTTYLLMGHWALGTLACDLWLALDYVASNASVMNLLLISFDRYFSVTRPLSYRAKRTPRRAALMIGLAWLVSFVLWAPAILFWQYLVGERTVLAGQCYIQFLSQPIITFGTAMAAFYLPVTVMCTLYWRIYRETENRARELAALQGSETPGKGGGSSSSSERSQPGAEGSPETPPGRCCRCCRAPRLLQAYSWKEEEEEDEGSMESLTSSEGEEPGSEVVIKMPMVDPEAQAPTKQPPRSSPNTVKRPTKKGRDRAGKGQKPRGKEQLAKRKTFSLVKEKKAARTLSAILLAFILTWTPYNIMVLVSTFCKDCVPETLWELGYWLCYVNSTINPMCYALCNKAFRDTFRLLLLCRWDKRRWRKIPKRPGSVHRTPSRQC
Chain of 5-hydroxytryptamine receptor 2A (Homo sapiens) (P28223 whole entry, looked up): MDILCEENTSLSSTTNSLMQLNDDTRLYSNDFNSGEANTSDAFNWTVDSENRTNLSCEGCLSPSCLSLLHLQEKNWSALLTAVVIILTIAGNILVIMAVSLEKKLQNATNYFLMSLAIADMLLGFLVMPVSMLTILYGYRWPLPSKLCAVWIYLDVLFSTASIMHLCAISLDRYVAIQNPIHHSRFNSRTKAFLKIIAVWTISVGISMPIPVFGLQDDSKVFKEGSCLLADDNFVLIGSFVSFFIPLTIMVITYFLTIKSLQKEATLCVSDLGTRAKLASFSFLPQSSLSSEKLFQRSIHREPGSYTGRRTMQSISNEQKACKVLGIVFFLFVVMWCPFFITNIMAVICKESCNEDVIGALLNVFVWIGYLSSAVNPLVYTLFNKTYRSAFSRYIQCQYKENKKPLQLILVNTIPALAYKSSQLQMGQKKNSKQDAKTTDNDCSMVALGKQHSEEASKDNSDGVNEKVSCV

Question: With `CCCCCCOc1ccc(O)cc1` as the compound, how does the Potency [1] read?
Answer: The Potency was 21.7 µM (active).

Question: And the Potency [2]?
Answer: Its Potency is “inactive”.

Question: What about the Potency [3] of the same compound?
Answer: The Potency was “inactive”.

Question: What about the Potency [4] of the same compound?
Answer: The Potency was “inactive”.

Question: And the Potency [5]?
Answer: Its Potency is “inactive”.

Question: And the Potency [6]?
Answer: The Potency was “inactive”.

Question: What about the Potency [7] of the same compound?
Answer: The Potency was “inactive”.

Question: What about the Potency [8] of the same compound?
Answer: The Potency was “inactive”.

Question: And the Potency [9]?
Answer: The Potency was “inactive”.

Question: And the Potency [10]?
Answer: The Potency was “inactive”.

Question: And the Potency [11]?
Answer: The Potency was “inactive”.

Question: And the Potency [12]?
Answer: The Potency was 48.6 µM (active).

Question: For `C=CC(=C)CCC=C(C)C`, which Potency [1] is on record?
Answer: The Potency was 68.6 µM (active).

Question: What about the Potency [2] of the same compound?
Answer: The Potency was “inactive”.

Question: What about the Potency [3] of the same compound?
Answer: The Potency was “inactive”.

Question: What about the Potency [13] of the same compound?
Answer: The Potency was “inactive”.

Question: What about the Potency [14] of the same compound?
Answer: Its Potency is “inactive”.

Question: And the Potency [5]?
Answer: Its Potency is “inactive”.

Question: What about the Potency [15] of the same compound?
Answer: The Potency was “inactive”.

Question: What about the Potency [16] of the same compound?
Answer: The Potency was “inactive”.

Question: And the Potency [17]?
Answer: The Potency was “inactive”.

Question: And the Potency [6]?
Answer: The Potency was “inactive”.

Question: And the Potency [7]?
Answer: Its Potency is “inactive”.

Question: What about the Potency [8] of the same compound?
Answer: Its Potency is “inactive”.

Question: What about the Potency [9] of the same compound?
Answer: The Potency was “inactive”.

Question: What about the Potency [18] of the same compound?
Answer: Its Potency is “inactive”.

Question: What about the Potency [19] of the same compound?
Answer: Its Potency is “inactive”.

Question: And the Potency [10]?
Answer: The Potency was “inactive”.

Question: What about the Potency [20] of the same compound?
Answer: The Potency was “inactive”.

Question: What about the Potency [11] of the same compound?
Answer: The Potency was “inactive”.

Question: And the Potency [12]?
Answer: The Potency was “inactive”.

Question: What does the source list for `C=C(C)C(=O)OCCCCCCCCCCCCCCCCCC`?
Answer: activity, positive = activation [1]: -9.09% [at 19 µM]; activity change [2]: 1.34% [at 11.8 µM, active compounds read high]; activation [3]: 1.35% [at 15.8 µM]; activation [4]: 0.174% [at 11.8 µM]; activity change, negative = cytotoxicity [5]: -5.03% [at 13.5 µM]; activity change, negative = cytotoxicity [16]: -0.723% [at 13.5 µM]; activity, negative = inhibition [6]: -3.48% [at 12.7 µM]; activation [7]: -0.137% [at 15.9 µM]; activity, negative = inhibition [8]: -12.8% [at 12.6 µM]; activation [9]: 0.19% [at 15.8 µM]; activation [18]: -2.05% [at 19 µM]; activity change, negative = inhibition [19]: -19.6% [at 18.9 µM]; activation [20]: -0.576% [at 19 µM]; activation [11]: -1.1% [at 19 µM]; activity change, negative = inhibition [12]: -0.773% [at 18.9 µM]

Question: With `CCCCCCCCCCCCCBr` as the compound, how does the Potency [1] read?
Answer: Its Potency is “inactive”.

Question: What about the Potency [2] of the same compound?
Answer: The Potency was “inactive”.

Question: And the Potency [3]?
Answer: The Potency was “inactive”.

Question: And the Potency [4]?
Answer: Its Potency is “inactive”.

Question: What about the Potency [5] of the same compound?
Answer: Its Potency is “inactive”.

Question: What about the Potency [16] of the same compound?
Answer: Its Potency is “inactive”.

Question: And the Potency [6]?
Answer: The Potency was “inactive”.

Question: And the Potency [7]?
Answer: Its Potency is “inactive”.

Question: What about the Potency [8] of the same compound?
Answer: The Potency was “inactive”.

Question: What about the Potency [9] of the same compound?
Answer: Its Potency is “inactive”.

Question: And the Potency [18]?
Answer: The Potency was “inactive”.

Question: What about the Potency [19] of the same compound?
Answer: The Potency was “inactive”.

Question: What about the Potency [10] of the same compound?
Answer: The Potency was “inactive”.

Question: What about the Potency [20] of the same compound?
Answer: Its Potency is “inactive”.

Question: And the Potency [11]?
Answer: The Potency was “inactive”.

Question: What about the Potency [12] of the same compound?
Answer: The Potency was “inactive”.

Question: What does the source list for `Cc1cc2nc3ccc(=[N+](C)C)cc-3sc2cc1N`?
Answer: Potency [1]: 2.37 µM (active); Potency [2]: inactive; Potency [3]: inactive; Potency [4]: inactive; Potency [5]: 11.2 µM (active); Potency [6]: inactive; Potency [7]: inactive; Potency [8]: inactive; Potency [9]: inactive; Potency [18]: inactive; Potency [19]: inactive

Question: For `Cc1ccc(Nc2nccc(N(C)c3ccc4c(C)n(C)nc4c3)n2)cc1S(N)(=O)=O`, which Potency [1] is on record?
Answer: Its Potency is 4.22 µM (active).

Question: What about the Potency [2] of the same compound?
Answer: The Potency was “inactive”.

Question: And the Potency [3]?
Answer: Its Potency is “inactive”.

Question: What about the Potency [4] of the same compound?
Answer: Its Potency is “inactive”.

Question: And the Potency [6]?
Answer: The Potency was “inactive”.

Question: And the Potency [7]?
Answer: Its Potency is “inactive”.

Question: And the Potency [8]?
Answer: The Potency was “inactive”.

Question: And the Potency [9]?
Answer: Its Potency is “inactive”.

Question: What about the Potency [18] of the same compound?
Answer: The Potency was “inactive”.

Question: What about the Potency [10] of the same compound?
Answer: Its Potency is 26.6 µM (active).

Question: What about the Potency [12] of the same compound?
Answer: The Potency was “inactive”.

Question: Which results are given for `CCOc1ccc2nc3cc(N)ccc3c(N)c2c1`?
Answer: Potency [1]: 29.8 µM (active); Potency [2]: inactive; Potency [3]: inactive; Potency [13]: inactive; Potency [14]: inactive; Potency [5]: inactive; Potency [15]: inactive; Potency [16]: inactive; Potency [6]: inactive; Potency [7]: inactive; Potency [8]: inactive; Potency [9]: inactive; Potency [10]: inactive; Potency [11]: inactive; Potency [12]: inactive
